The values below come from the supplement of paper PMC4683952.

Counter-ions that a name gives are not always drawn. The campaign covered roughly 1,200 compounds. About 50 (4%) showed activity. What follows is part of a selection rich in actives, with near analogues and random picks from the rest. A number with no mark means an inactive call. Rule as the data show it: all actives reach 1.3 or more but so do some inactives.

The subject of this experiment is Lgr5 (MarsCy1-Lgr5-EGFP, U2OS). Kind of experiment: cell-surface Lgr5 expression (SCi1 fluorescence, background-subtracted) relative to WT DMSO (fold of DMSO control); higher = more Lgr5 at the plasma membrane, active = hit call of the paper. Particulars: U2OS MarsCy1-Lgr5-EGFP stable; treatment time: overnight; 16 µM; library: Johns Hopkins Clinical Compound Library.
On to `CCC(C(=O)OCCN(CC)CC)c1ccccc1` (stereo unspecified) [Butetamate (Butethamate)], for which the “cell-surface Lgr5 expression” value is 1.2.
As for `CCN(CC)CCOCCOC(=O)C(CC)(CC)c1ccccc1` [Oxeladin citrate salt], the figure is 1.48 (active); as for `CCN(CC)CC#CCOC(=O)C(O)(c1ccccc1)C1CCCCC1` (stereo unspecified) [Oxybutynin chloride], 0.687; as for `Cc1cc(/C=C/c2ccc3cc(N(C)C)ccc3[n+]2C)c(C)n1-c1ccccc1` [Pyrvinium pamoate], 1.09.
Consider `C[Se]CCC(N)C(=O)O` [Seleno-D, L-methionine], for which the “cell-surface Lgr5 expression” value was 1.08.
As for `CCCCCC(=O)O[C@]1(C(C)=O)CC[C@H]2[C@@H]3CCC4=CC(=O)CC[C@]4(C)[C@H]3CC[C@@]21C`, the figure is 1.11.
As for `CCCCCC(=O)O[C@]1(C(C)=O)CC[C@H]2[C@@H]3CCC4=CC(=O)CC[C@]4(C)[C@H]3CC[C@@]21C` [Progesterone caproate (17alpha-hydroxyprogesterone)], the figure is 1.05; as for `CC(=O)[C@@]1(O)CC[C@H]2[C@@H]3C[C@H](C)C4=CC(=O)CC[C@]4(C)[C@H]3CC[C@@]21C` [6α-Methyl-17α-hydroxy-progesterone (Medroxyprogesterone)], 1.45; as for `CC(=O)[C@H]1CC[C@H]2[C@@H]3C[C@H](C)C4=CC(=O)CC[C@]4(C)[C@H]3[C@@H](O)C[C@]12C` [Medrysone (6-alpha-Methyl-11-beta-Hydroxyprogesterone)], 1.27.
As for `CC(=O)[C@H]1CC[C@H]2[C@@H]3CCC4=CC(=O)CC[C@]4(C)[C@H]3CC[C@]12C` [Progesterone], the figure is 1.16; as for `C[C@]12CCC(=O)C=C1CC[C@@H]1[C@@H]2[C@@H](O)C[C@]2(C=O)[C@@H](C(=O)CO)CC[C@@H]12` [Aldosterone], 1.55 (active).
Regarding `CC(=O)O[C@]1(C(C)=O)CC[C@H]2[C@@H]3CCC4=CC(=O)CC[C@]4(C)[C@H]3CC[C@@]21C` [Hydroxyprogesterone acetate (17alpha-Acetoxyprogesterone)], the “cell-surface Lgr5 expression” value was 1.21.
As for `CC(=O)OCC(=O)[C@H]1CC[C@H]2[C@@H]3CCC4=CC(=O)CC[C@]4(C)[C@H]3CC[C@]12C`, the figure is 1.01; as for `C[C@]12CCC(=O)C=C1CC[C@@H]1[C@@H]2[C@@H](O)C[C@@]2(C)[C@H]1CC[C@]2(O)C(=O)COC(=O)CCC(=O)O` [Hydrocortisone hemisuccinate monohydrate], 1.36 (active).
Consider `CC1(C)O[C@@H]2C[C@H]3[C@@H]4C[C@H](F)C5=CC(=O)CC[C@]5(C)[C@H]4[C@@H](O)C[C@]3(C)[C@]2(C(=O)CO)O1`, for which the “cell-surface Lgr5 expression” value is 1.55 (active).
With `CC1(C)O[C@@H]2C[C@H]3[C@@H]4C[C@H](F)C5=CC(=O)C=C[C@]5(C)[C@H]4[C@@H](O)C[C@]3(C)[C@]2(C(=O)CO)O1` [Flunisolide], the “cell-surface Lgr5 expression” value is 1.47 (active).
